Consider 40 compounds from the supplement of paper PMC7530171.

Structures can show the parent of a compound that is named as a salt. ± gives the standard deviation.

The test relates to THP-1 macrophages infected with Mycobacterium tuberculosis H37Rv. In words: intracellular M.tb growth inhibition relative to DMSO (0) and 4 uM bedaquiline (100); higher = stronger inhibition of intracellular bacterial growth. As to conditions: 10 µM; 4 days. How it is done:
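OICR kinase inhibitor library screened in duplicate at 10 uM against THP-1 macrophages (PMA-differentiated) infected with M. tuberculosis H37Rv-pTEC27 (tdTomato RFP), 4 days at 37 C. Rows with complete host cell loss (placeholder inhibition 0, cell loss 100) were removed.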
In the case of `CO[C@@H](C(=O)N1Cc2[nH]nc(NC(=O)c3ccc(N4CCN(C)CC4)cc3)c2C1)c1ccccc1`, the “intracellular M.tb growth inhibition” value is -228 ± 250%.

`NCc1ccc(Nc2ncc(F)c(Nc3ccccc3)n2)cc1` [Dianilinopyrimidine_01]: the “intracellular M.tb growth inhibition” value worked out at 99.2 ± 230%.

For `O=c1c(-c2ccc(O)cc2)coc2cc(O)cc(O)c12` [Genistein], the “intracellular M.tb growth inhibition” value came out at 10.7 ± 10%.

Consider `CCn1c(-c2nonc2N)nc2cnc(Oc3cccc(NC(=O)c4ccc(OCCN5CCOCC5)cc4)c3)cc21`, for which the “intracellular M.tb growth inhibition” value came to 54.4 ± 77%. The result for `C[C@@H](Oc1cc(-n2cnc3ccc(CN4CCN(C)CC4)cc32)sc1C(N)=O)c1ccccc1C(F)(F)F` reads -31.9 ± 42%; that for `CC#CC(=O)Nc1cc2c(Nc3ccc(F)c(Cl)c3)ncnc2cn1`, -68.3 ± 97%; that for `Nc1ncnc2c1c(-c1cccc(OCc3ccccc3)c1)cn2C1CC(CN2CCC2)C1` (stereo not given), -22.8 ± 12%.

As to `CNC(=O)c1cc(Oc2ccc(NC(=O)Nc3ccc(Cl)c(C(F)(F)F)c3)c(F)c2)ccn1`, the “intracellular M.tb growth inhibition” value amounted to 50.6 ± 65%. For `NC(=O)c1sc2c([N+](=O)[O-])cc(C(F)(F)F)cc2[n+]1[O-]` [Cyclapolin 9], the “intracellular M.tb growth inhibition” value is -65.9 ± 140%. Consider `C/C(=N\N=C(N)N)c1ccc(NC(=O)c2cc3cccc([N+](=O)[O-])c3[nH]2)cc1`, for which the “intracellular M.tb growth inhibition” value was -73 ± 67%. Turning to `NCC(=O)Nc1ccc(-n2nc(C(F)(F)F)cc2-c2ccc3c(ccc4ccccc43)c2)cc1`, the “intracellular M.tb growth inhibition” value was found to be 92.3 ± 8.1%. The same measure for `Cc1cc(Nc2ncc3cc(-c4c(Cl)cccc4Cl)c(=O)n(C)c3n2)ccc1F`: 4.79 ± 6.8%.

On to `CS(=O)(=O)c1cccc(CNc2nc(Nc3ccc4c(c3)CCC(=O)N4)ncc2C(F)(F)F)c1`, for which the “intracellular M.tb growth inhibition” value was -96.4 ± 26%. Consider `Cc1cc(Nc2nc(N[C@@H](C)c3ncc(F)cn3)ncc2Cl)[nH]n1`, for which the “intracellular M.tb growth inhibition” value is -234 ± 120%. The same measure for `CC[C@@H]1/C=C(\C)C[C@H](C)C[C@H](OC)[C@H]2O[C@@](O)(C(=O)C(=O)N3CCCC[C@H]3C(=O)O[C@H](/C(C)=C/[C@@H]3CC[C@H](Cl)[C@H](OC)C3)[C@H](C)[C@@H](O)CC1=O)[C@H](C)C[C@@H]2OC` [Pimecrolimus]: 45.4 ± 4.6%; for `Cn1cc(-c2ccc3nnc(C(F)(F)c4ccc5ncccc5c4)n3n2)cn1`: -109 ± 120%; for `N#C/C(=C\c1ccc(O)c(O)c1)C(=O)Nc1ccccc1`: -35.4 ± 5.2%.

For `NC(=O)c1ccc(N(C(N)=O)c2c(F)cccc2F)nc1-c1ccc(F)cc1F`, the “intracellular M.tb growth inhibition” value is -1.77 ± 10%. For the compound `CN(C)CCOc1cc(-c2cn[nH]c2)ccc1NC(=O)C1COc2ccccc2O1` (stereo not given), the “intracellular M.tb growth inhibition” value was -97.9 ± 79%. The result for `CCCCCCCC(=O)OCCOC(=O)CCCCCCC` [Dioctanoylglycol] reads 0.763 ± 3%; that for `COC(=O)Nc1ccc(-c2nc(N3CCOCC3)c3cnn(C4CCN(C(=O)OC)CC4)c3n2)cc1`, -222 ± 330%; that for `O=C(O)c1ccc2c(c1)nc(Nc1cccc(Cl)c1)c1ccncc12`, -112 ± 130%. The same measure for `C/C(=N\N=C(N)N)c1ccc(NC(=O)Nc2ccc(/C(C)=N/N=C(N)N)cc2)cc1`: 63.3 ± 10%. Turning to `COc1ccc(-c2ccc3c(N4CCOCC4)nc(N4C[C@@H](C)O[C@@H](C)C4)nc3n2)cc1CO`, the “intracellular M.tb growth inhibition” value was -282 ± 370%. The same measure for `Nc1ncnc2nc(-c3ccc(N4CCOCC4)nc3)cc(-c3cccc(Br)c3)c12` [ABT-702 dihydrochloride]: 29.6 ± 24%. The result for `Nc1nc(Nc2ccc(S(N)(=O)=O)cc2)nn1C(=S)Nc1c(F)cccc1F` [Cdk1/2 Inhibitor III] reads -193 ± 240%; that for `Nc1cc(C(F)(F)F)c(-c2cc(N3CCOCC3)nc(N3CCOCC3)n2)cn1`, -76.8 ± 110%; that for `COc1cc(OC)c(/C=C/S(=O)(=O)Cc2ccc(OC)c(NCC(=O)O)c2)c(OC)c1`, -33.5 ± 120%. The result for `O=S(=O)(NCCNC/C=C/c1ccc(Br)cc1)c1cccc2cnccc12` [H 89 dihydrochloride] reads 70.3 ± 6.1%; that for `Nc1[nH]nc2nc3ccccc3nc12`, 0.53 ± 68%; that for `Oc1cccc(-c2nc(N3CCOCC3)c3sccc3n2)c1` [PI3-Kinase a Inhibitor 2], -170 ± 240%.

As to `CCN(CCCOc1ccc2c(Nc3cc(CC(=O)Nc4cccc(F)c4)[nH]n3)ncnc2c1)CCOP(=O)(O)O`, the “intracellular M.tb growth inhibition” value is -79.3 ± 96%. The same measure for `C[C@@H]1CCN(C(=O)CC#N)C[C@@H]1N(C)c1ncnc2[nH]ccc12`: -17.5 ± 21%; for `CO[C@H]1C[C@@H]2CC[C@@H](C)[C@@](O)(O2)C(=O)C(=O)N2CCCC[C@H]2C(=O)O[C@H]([C@H](C)C[C@@H]2CC[C@@H](O)[C@H](OC)C2)CC(=O)[C@H](C)/C=C(\C)[C@@H](O)[C@@H](OC)C(=O)[C@H](C)C[C@H](C)/C=C/C=C/C=C/1C` [Rapamycin]: 15.9 ± 11%; for `COc1ccc(OC)c2c(=S)c3ccccc3[nH]c12`: -14.9 ± 44%.

Regarding `Cn1cc(C2=C(c3ccc(Cl)cc3Cl)C(=O)NC2=O)c2ccccc21`, the “intracellular M.tb growth inhibition” value was -108 ± 200%. The same measure for `Cc1cc(C=C2C(=O)C=CC2=O)cc(C)c1O`: -63.7 ± 80%; for `Cc1c[nH]c(/C=C2\C(=O)Nc3ccccc32)c1CCC(=O)O`: 27.3 ± 23%. On to `COc1cc2c(cc1OC)-c1[nH]nc(Nc3cccc(F)c3)c1C2`, for which the “intracellular M.tb growth inhibition” value was determined as 62.2 ± 12%.

Regarding `Nc1ccc(C(=O)Nc2cccc(-c3nc(N4CCOCC4)c4oc5ncccc5c4n3)c2)cn1`, the “intracellular M.tb growth inhibition” value came out at 17.6 ± 65%.
